Compound activity: PubChem BioAssay, several laboratories
MPTP inh: permeability transition pore inhibition; inhibition, % at 10 µM; 360,000 compounds, 1.4% hits; isolated mouse mitochondria, Ca2+ swelling absorbance, 30 min;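 active means inhibition of 50% or more, scaled per plate between neutral and stimulator controls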;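 further: 0% = DMSO wells given calcium and 100% = 1 mM EGTA wells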
Beta cell apopt: blocks beta cell apoptosis. INS-1E cytokine-induced death, ATP luminescence, 48 h; percent of positive-control rescue, neutral wells zero. protection from apoptosis, % (test concentration not listed). 300,000 compounds, 0.8% hits. AID 435005;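 active means Every replicate reaches about 75%, or at least half do and their mean reaches it too, limit read from the data; inconclusive means At least half of replicates reach the limit but their mean does not; inactive means Under half of replicates reach the limit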;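 further: 0% = cytokine-treated negative control wells and 100% = positive control rescue; higher means more ATP so stronger rescue from cytokine killing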
CSC inhib: blocks cancer stem cells; cancer stem cell-like cells viability, luminescence; inhibition, % at 7.5 µM; 300,000 compounds, 1.1% hits; in the data active means inhibition above about 75%; inconclusive means no clear call, values can overlap the other calls; tested in HMLE shEcad cells
Calb FLC: affects C. albicans growth with fluconazole; AID 1979; growth inhibition, % (test concentration not listed); 300,000 compounds, 0.57% hits; C. albicans CaCi-2 (fluconazole-resistant clinical isolate) + fluconazole, Alamar Blue growth, 48 h;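 active means growth inhibition above about 58% in most replicates, limit read from the data, passing the limit was not always enough; inconclusive means exactly half the replicates above a set limit; inactive means most replicates below a set limit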;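 further: all wells also contain fluconazole at 8 µg/ml as a sub-toxic cotreatment; 0% = median of DMSO wells and 100% = median of geldanamycin control wells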
Mdm2-MdmX inh: disrupts the human Mdm2-MdmX interaction; inhibition, % at 8 µM; AID 485346; 330,000 compounds, 3% hits; SaOS-2 split-luciferase Mdm2/MdmX complementation, luminescence;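 active means inhibition of at least 50% at 8 µM in the primary screen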
Target sequence (O15151 whole entry, looked up): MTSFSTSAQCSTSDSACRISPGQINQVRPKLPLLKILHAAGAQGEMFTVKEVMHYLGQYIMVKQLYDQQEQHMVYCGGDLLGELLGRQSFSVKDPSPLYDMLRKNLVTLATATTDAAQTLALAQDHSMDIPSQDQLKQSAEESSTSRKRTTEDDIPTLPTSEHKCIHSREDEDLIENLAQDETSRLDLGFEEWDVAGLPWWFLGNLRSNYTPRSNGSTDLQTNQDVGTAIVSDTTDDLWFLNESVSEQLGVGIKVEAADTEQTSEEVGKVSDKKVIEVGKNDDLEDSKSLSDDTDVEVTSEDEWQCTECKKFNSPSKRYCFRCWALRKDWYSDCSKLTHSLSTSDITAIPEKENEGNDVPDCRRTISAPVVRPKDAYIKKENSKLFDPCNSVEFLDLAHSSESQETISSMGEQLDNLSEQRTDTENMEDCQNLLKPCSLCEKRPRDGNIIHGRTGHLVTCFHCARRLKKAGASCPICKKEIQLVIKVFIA
Target sequence (Q00987 whole entry, looked up): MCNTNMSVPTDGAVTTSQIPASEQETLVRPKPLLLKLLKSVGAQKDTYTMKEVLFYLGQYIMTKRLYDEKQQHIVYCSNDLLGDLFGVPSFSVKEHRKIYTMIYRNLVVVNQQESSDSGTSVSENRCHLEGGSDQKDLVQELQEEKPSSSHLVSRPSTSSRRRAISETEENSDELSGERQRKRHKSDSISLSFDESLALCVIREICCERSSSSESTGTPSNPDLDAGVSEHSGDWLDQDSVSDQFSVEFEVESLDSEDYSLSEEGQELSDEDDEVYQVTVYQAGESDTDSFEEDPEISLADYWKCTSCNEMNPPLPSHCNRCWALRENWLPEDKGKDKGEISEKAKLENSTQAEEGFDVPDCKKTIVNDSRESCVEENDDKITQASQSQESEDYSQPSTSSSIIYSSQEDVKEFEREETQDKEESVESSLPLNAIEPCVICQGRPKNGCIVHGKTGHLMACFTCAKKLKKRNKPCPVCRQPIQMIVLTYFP
MPTP counter: membrane potential counter-screen of mitochondrial pore inhibitors; shares compounds with MPTP inh; isolated mitochondria, Rhodamine 123 fluorescence; inhibition, % at 10 µM; 5,000 compounds, 78% hits; AID 624504; in the data active means inhibition above about 22%;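 further: 0% = DMSO vehicle and 100% = positive control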
MPTP abs DR: dose response confirmation of mitochondrial permeability transition pore inhibitors. shares compounds with MPTP inh. isolated mitochondria swelling, absorbance. IC50, µM. 780 compounds, 58% hits. AID 651561; in the data active means IC50 below about 20 µM
MPTP cs DR: active in counter-screen for permeability transition pore inhibitors; AID 651564; IC50, µM; 780 compounds, 49% hits; isolated mitochondria counterscreen, fluorescence read-out; shares compounds with MPTP inh; in the data active means IC50 below about 80 µM
* = called active by the depositor; ? = inconclusive; . = not tested or not shown. In the library only some 4.8% were active in any assay of this set; here they are far more common.

SMILES	MPTP inh	Beta cell apopt	CSC inhib	Calb FLC	Mdm2-MdmX inh	MPTP counter	others
CC(=O)Nc1ccc(-c2cc(NC(C)=O)n(-c3ccccc3)n2)cc1	0	3	1	5	17	.
CCOC(=O)CSc1nc2cc(C(=O)NCc3ccco3)ccc2c(=O)n1C1CCCCC1	0	-5	-11	-16	-37	.
CC(C)c1ccc(NC(=O)C2(C)Cc3c(-c4ccc5c(c4)OCO5)ccnc3O2)cc1 (stereo not given)	1	.	.	.	.	.
CC(=O)NC1=NN(C(C)=O)C(c2ccco2)S1 (stereo not given)	-2	1	-12	-6	20	.
O=C(Nc1ccc(C(F)(F)F)cc1)N1CCN(c2ccnc3cc(Cl)ccc23)CC1	79*	11	89*	24	14	81*
COc1ccc(OC)c2c(C)c(C)[nH]c12	0	-2	7	.	-9	.
Cc1cc(C)c2nc(N3CCC(C(=O)NCC4CCCO4)CC3)sc2c1 (stereo not given)	-2	2	-19	-3	-10	.
CCc1ccccc1NCC(=O)Nc1ccc(Cl)c(C(F)(F)F)c1	69*	.	.	-26	41	86*
Cc1ccc(/C=C2/SC(=S)N(CCC(=O)N3CCN(C)CC3)C2=O)cc1	79*	-54	53	23	48	5	MPTP abs DR=>100;MPTP cs DR=>80
CC(=O)c1ccc(OCCCC(=O)N(CCC2=CCCCC2)c2c(N)n(Cc3ccccc3)c(=O)[nH]c2=O)cc1	-1	12	0	17	-2	.
Cc1cc(C)c(NC(=O)CNC(=O)c2cc([N+](=O)[O-])ccc2N2CCOCC2)c(C)c1	-1	3	-12	-1	24	.
NC(c1csc(Nc2nncc3ccccc23)n1)C1CCCCC1 (stereo not given)	3	.	.	.	.	.
CCCCC1(COC(=O)CCC(=O)O)C(=O)N(c2ccccc2)N(c2ccccc2)C1=O	1	-10	-13	.	-5	.
O=C1C=C(c2ccc(-c3ccccc3)cc2)C[C@@H](c2ccc(Cl)cc2)C1	2	-8	2	.	0	.
COC(=O)c1cc(NC(=S)NCc2ccc(Cl)cc2)cc(C(=O)OC)c1	98*	7	71	1	-21	79*
CCN(CC)C(=O)c1oc2ccc(S(=O)(=O)N3CC(C)CC(C)C3)cc2c1C (stereo not given)	51*	63	-5	-2	35	75*
CN(C)S(=O)(=O)c1cc(NC(=O)CSc2ncc(C(F)(F)F)cc2Cl)ccc1Cl	74*	-2	44	-28	26	86*
Cc1cc(C(C)(C)C)ccc1OCCOCCN1CCCC1	54*	-3	54	-22	11	4	MPTP abs DR=12*;MPTP cs DR=24*
CC(=O)NC(=S)NNC(=O)CCc1ccccc1	-3	-1	3	-15	-3	.
Cc1c(N=Nc2c(-c3ccc([N+](=O)[O-])cc3)[nH]n(C(N)=S)c2=O)cccc1[N+](=O)[O-]	96*	.	.	.	.	67*
Oc1ccc(Br)cc1-c1cc(-c2ccccc2F)[nH]n1	63*	8	41	1	24	58*
Nn1cnc2c(ncn2C2OC(CO)C(O)C2O)c1=O (stereo not given)	-3	.	.	.	.	.
Cc1sc2ncnc(N3CCC(C(=O)Nc4ccc(C#N)cc4)CC3)c2c1C	1	-8	-9	-4	39	.
COc1ccccc1C(=O)Nc1ccccc1N1CCN(C(=O)c2ccc(Cl)cc2)CC1	0	11	14	8	18	.
Cc1sc2ncnc(N3CCCCC3C)c2c1C (stereo not given)	60*	18	7	4	20	54*
SMILES	MPTP inh	Beta cell apopt	CSC inhib	Calb FLC	Mdm2-MdmX inh	MPTP counter	others
CC(C)CNC(=S)Nc1ccc(Oc2ccccc2)cc1	92*	-3	.	-5	16	98*
CSc1ccc(CN2C(=O)C(F)(F)Oc3c(C(C)=O)cccc32)cc1	74*	.	.	.	.	75*
Cc1cccc(N(C)S(=O)(=O)c2ccc3[nH]cc(C(=O)N4CCOCC4)c(=O)c3c2)c1	1	.	-17	2	13	.
COc1ccc(NC(=O)Nc2ccc(F)c(Cl)c2)cc1	87*	9	17	-5	-64	85*
COc1ccc(NC(=O)c2cc(S(=O)(=O)NCC3COc4ccccc4O3)ccc2F)cc1 (stereo not given)	7	-8	-1	23	16	.
CCc1ccc(CNC(=O)C2CCCN(c3nnc(C)c4c(C)n(-c5ccccc5)nc34)C2)cc1 (stereo not given)	-4	34	5	?	44	.
CCc1ccccc1N(C)S(=O)(=O)c1ccc2[nH]cc(C(=O)N3CCc4ccccc43)c(=O)c2c1	64*	-1	-1	6	3	63*
O=C(Nc1cccc(C(F)(F)F)c1)C(Sc1ncnc2ccccc12)c1ccccc1 (stereo not given)	60*	6	17	-6	13	68*
COc1ccc(C2SCCN2C(=S)Nc2cccc(Cl)c2)cc1 (stereo not given)	96*	-4	.	7	10	94*
CCOC(=O)[C@]12CCC=C1N(Cc1ccc(Cl)cc1Cl)C(=O)[C@H](CC(=O)NCc1ccc(C)o1)C2	-3	.	.	.	.	.
Cc1c(Cl)cccc1NC(=S)N1CCCN(Cc2ccccc2F)C1	69*	-5	4	0	8	74*
O=C(CSc1ccc(C(F)(F)F)cc1[N+](=O)[O-])Nc1ccc2ccccc2c1	74*	-1	9	1	-13	16	MPTP abs DR=>100;MPTP cs DR=>80
Cc1ccc(C(C(=O)NCc2ccco2)N(Cc2ccco2)C(=O)CNC(=O)c2ccco2)cc1 (stereo not given)	1	-1	-9	-21	-11	.
COc1ccc(-c2ccc3c(c2)S(=O)(=O)c2cccc(C(=O)NCc4ccccc4Cl)c2C3=O)cc1OC	0	14	-5	.	22	.
COc1ccc(-n2c(SCC(=O)NCC3CCCO3)nc3ccccc3c2=O)cc1Cl (stereo not given)	0	.	.	.	.	.
O=C(NC1CC1)c1ccc(CSCc2ccccc2Cl)o1	4	-2	-11	-2	-9	.
CCOc1ccccc1CN1CCCC(C(=O)Nc2cccc(-n3cccn3)c2)C1 (stereo not given)	58*	1	.	-5	26	9	MPTP abs DR=6.8*;MPTP cs DR=18*
S=C(NCc1ccco1)Nc1ccc(Cl)c(Cl)c1	94*	-6	11	-6	3	90*
O=C(O)CCN1C(=O)/C(=C\c2ccc(-c3nc4ccccc4s3)o2)SC1=S	89*	-2	6	-2	-2	-25
N/C(=N\S(=O)(=O)c1cc(C(F)(F)F)cc(C(F)(F)F)c1)c1ccc(Cl)cc1	83*	15	14	44	27	88*
Cc1ccc(Nc2cc(C)nc(-c3ccccc3O)n2)cc1	29	10	74	22	-48	.
CN1C(=O)C2(Nc3ccccc3-c3nc4ccccc4n32)c2ccccc21 (stereo not given)	3	-8	-20	1	48	.
C[C@H](NC(=O)Cc1cccc2ccccc12)C(=O)N1CCOCC1	0	-3	-21	.	-4	.
CCOC(=O)N1CCN(C(=O)c2ccc3nc(N4CCCCC4)sc3c2)CC1	15	4	0	-2	-11	.
